TbPYK inhibitor = blocks Trypanosoma brucei pyruvate kinase; Q57TT1; TbPYK enzyme, Kinase-Glo Plus ATP luminescence, 45 min; Potency, µM (highest dose often 76.8 µM), for the others: at the top dose activity, negative = inhibition, actives largely listed as inhibitors; 0.12% of 410,000 active; AID 624173; further: potency means the concentration at half of the fitted maximal effect; on the % scale 0 is the no-effect control and ±100 the full control effect; nearly all actives have a fitted effect of over 50% in size
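TbPYK + substrate in 50 mM TEA pH 7.2, 100 mM KCl, 10 mM MgCl2, 0.05% BSA, 0.01% Tween-20; cpd pinned; ADP 130 uM final; 45 min RT; Kinase-Glo Plus 10 min; luminescence endpoint.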
Cycloheximide cs = counter-screen hit for Shiga toxin inhibitors, cycloheximide | cell reporter, cycloheximide protein synthesis inhibition counterscreen | max response, % | 12% of 300,000 active; in the data active means max response mostly above about 13%, no sharp cut-off; inactive means mostly below about 14%; further: read at 38.3 µM for the half of the compounds with a filed dose; 0% is about no effect
FBPA Giardia inh = Giardia lamblia aldolase inhibition | A8B2U2 | purified Giardia FBPA | Potency, µM (highest dose often 59.6 µM), without a hit: top-dose activity, negative = inhibition, actives largely listed as inhibitors | 0.71% of 290,000 active | AID 2451; further: potency means the concentration at half of the fitted maximal effect; on the % scale 0 is the no-effect control and ±100 the full control effect; nearly all actives have a fitted effect of over 55% in size
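40 nM FBPA preincubated 10 min at RT with compound (up to 57.5 uM final), then substrate plus GAPDH/TPI/NAD/arsenate coupling and diaphorase/resazurin added. Fluorescence read after 20 min at RT, 525/598 nm.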
Shiga toxin inh = Shiga toxin inhibition; Vero cells, Shiga toxin protein synthesis inhibition reporter; inhibition, % at 38.7 µM; 9.2% of 290,000 active; in the data active means inhibition mostly above about 28%, no sharp cut-off; inactive means mostly below about 43%; further: 0% is about no effect
RE007 growth inh = less growth of the S. pombe RE007 Vpr strain; S. pombe RE007 Vpr strain, BacTiter-Glo ATP luminescence, 24 h; Potency, µM (top dose mostly 92.2 µM), inactives show at the highest dose activity change, negative = less growth, most hits filed as inhibitors; 0.21% of 360,000 active; AID 651644; active means well fitted falling curve with a large enough effect; inconclusive means small, poorly fitted or top-dose-only effect; inactive means no such curve, though single readings can be large or run the other way; further: potency means the concentration at half of the fitted maximal effect; on the % scale 0 is the no-effect control and ±100 the full control effect; nearly all actives have a fitted effect of over 50% in size
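Fission yeast strain RE007, carrying one chromosomally integrated HIV-1 vpr copy, was seeded at OD 0.01 in PMG+AL medium with 23 nL pinned compound. After 24 h at 30 °C and 99% humidity, viability was read by BacTiter-Glo luminescence.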
LmPK inh = inhibitors of Leishmania mexicana pyruvate kinase; Q27686; purified LmPK, Kinase-Glo ATP luminescence, 1 h; Potency, µM (highest dose often 57.5 µM), inactives show at the highest dose activity change, negative = inhibition, most hits filed as inhibitors; 0.37% of 290,000 active; AID 1721; further: potency means the concentration at half of the fitted maximal effect; on the % scale 0 is the no-effect control and ±100 the full control effect
Target sequence (Q27686 whole entry, looked up): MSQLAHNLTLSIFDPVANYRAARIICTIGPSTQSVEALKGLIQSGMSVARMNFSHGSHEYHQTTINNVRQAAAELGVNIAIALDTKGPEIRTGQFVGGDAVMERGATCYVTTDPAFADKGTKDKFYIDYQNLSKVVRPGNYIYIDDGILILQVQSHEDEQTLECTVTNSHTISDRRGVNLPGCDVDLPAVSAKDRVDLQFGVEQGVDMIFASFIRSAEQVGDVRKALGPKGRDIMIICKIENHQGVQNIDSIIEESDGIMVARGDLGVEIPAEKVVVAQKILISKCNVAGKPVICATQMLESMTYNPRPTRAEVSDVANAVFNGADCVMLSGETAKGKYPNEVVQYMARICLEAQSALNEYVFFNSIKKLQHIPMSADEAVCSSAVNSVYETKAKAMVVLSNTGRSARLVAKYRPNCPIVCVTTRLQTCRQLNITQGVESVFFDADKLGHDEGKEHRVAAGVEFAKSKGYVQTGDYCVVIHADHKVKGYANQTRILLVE
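ATP generated from ADP (0.1 mM) and PEP (0.5 mM) by 0.1 nM LmPK over 1 h at room temperature (pH 7.2 imidazole buffer) was detected by coupled luciferase luminescence. Values were normalized to uninhibited and no-enzyme wells.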
* = called active by the depositor; ? = inconclusive; · = no result given. Only a selection was taken, and hits are over-represented in it overall. Unless noted, the call rests on the fitted dose curve; in most records, active means well fitted curve in the direction sought with a large enough effect; inconclusive means small, poorly fitted or top-dose-only effect, or another doubt; inactive means no such curve, though single readings can be large; an effect the other way counts as inactive or inconclusive.

SMILES	TbPYK inhibitor	Cycloheximide cs	FBPA Giardia inh	Shiga toxin inh	RE007 growth inh	LmPK inh
CCc1nc(SCc2ccc([N+](=O)[O-])cc2)n[nH]1	-6.2%	35.7*	-16.6%	76.0*	13.5%	0.1%
COc1cc(OC)c(-c2nc3ccccc3s2)cc1OC	-0.5%	23.6*	-10.0%	33.2*	-15.3%	12.0%
COc1ccc(C2=NOC(C(=O)N3CCCc4ccccc43)C2)cc1 (stereo unspecified)	-0.8%	22.6*	0.5%	40.1	5.3%	1.6%
COc1ccc(NC(=O)CSc2ccc(C)cc2)cc1	-4.4%	32.9*	-0.4%	80.9*	1.0%	1.0%
Cc1ccnc(NC(=O)c2ccc([N+](=O)[O-])o2)c1	-5.6%	67.7*	-29.2%	132.8*	?	-26.4%
COc1cccc(C(=O)NCc2cn3cccc(C)c3n2)c1	-0.3%	·	·	·	·	·
CC(C)(C)C(=O)Nc1ccc(C(=O)Nc2cc(NC(=O)c3ccc(NC(=O)C(C)(C)C)cc3)cc(C(=O)O)c2)cc1	-4.7%	18.7*	-9.3%	10.5	-10.4%	0.3%
C=C1C(=O)O[C@H]2C[C@]3(C)C([C@@H](OC(=O)/C(C)=C/C)[C@H]12)[C@](C)(O)CC[C@H]3O (stereo partly specified)	-4.6%	30.2*	13.3%	34.0	10.3%	3.7%
COC(=O)c1ccc(NC(=O)CC2C(=O)N(c3cccc(OC)c3)C(=O)N2Cc2cccc(OC)c2)cc1 (stereo unspecified)	2.9%	·	·	·	·	·
C/C(=N/NC(=O)c1ccc2c(c1)OCO2)c1ccc(NC(=O)c2ccc(F)cc2)cc1	4.8%	34.3*	·	40.1*	-10.7%	-9.8%
CCOc1ccc(S(=O)(=O)N2CCCCC2)cc1NC(=O)Cc1ccsc1	2.6%	·	·	·	12.3%	·
COc1cccc(NC(=O)c2ccc(-c3ccc([N+](=O)[O-])cc3)o2)c1	0.4%	18.3*	-5.5%	69.8*	-13.0%	-7.7%
C=CCn1c(COc2cccc3cccnc23)nnc1SCC(=O)O	-10.3%	-1.9	?	-13.0	-14.7%	-8.9%
O=C(CSc1nnc(-c2ccc(O)cc2)o1)Nc1ccccc1Br	-1.3%	28.1*	4.2%	75.7*	0.0%	-1.2%
O=C(NN1C(=O)c2ccccc2C1=O)C1C2CCCCC21 (stereo unspecified)	-3.4%	10.6*	-0.2%	8.5	4.3%	6.3%
CCC[C@@H]1C[C@@]1(CCC)[C@@H](NC(=O)Oc1ccccc1)c1ccc(C(=O)OC)cc1	·	·	-2.9%	·	·	·
c1ccc(-c2nnc(SCc3ccncc3)o2)cc1	-4.7%	·	·	·	-4.9%	·
CCOC(=O)c1cnc2c(OC)cccc2c1Nc1ccc2c(c1)OCCO2	0.8%	28.7*	-13.3%	27.8*	-5.3%	4.8%
CCOC(=O)C1=CCC(c2cccc(C)c2)N(S(=O)(=O)c2ccc(C)cc2)C1 (stereo unspecified)	2.2%	·	·	·	6.5%	·
Cc1nc2c(-c3ccccc3)cnn2c(N2CCOCC2)c1C	-7.7%	47.0*	0.9%	97.5*	1.5%	5.8%
CCOC(=O)c1ccc(NC(=O)Nc2ccc3c(c2)OCCO3)cc1	6.7%	13.2*	-12.3%	32.2*	14.0%	-2.1%
Cc1cc(OCCN2CCOCC2)ccc1C(C)C	2.2%	48.4*	-29.4%	59.7*	-0.6%	-1.9%
CCCC#CCN1CCN(C23CC4CC(CC(C4)C2)C3)CC1	0.2%	-6.2	-13.3%	-7.9	-2.4%	-1.7%
O=C(NC(C1CC1)C1CC1)C1CCC(=O)N(CCCN2CCCC2=O)C1 (stereo unspecified)	-5.7%	16.9*	-6.0%	13.1	3.2%	0.0%
O=C(CSc1nnc(Cc2ccccc2)o1)Nc1ccc(N2CCOCC2)cc1	1.2%	·	·	·	-10.4%	·
SMILES	TbPYK inhibitor	Cycloheximide cs	FBPA Giardia inh	Shiga toxin inh	RE007 growth inh	LmPK inh
O=c1cc[nH]c2c(Cl)cccc12	-2.5%	20.7*	0.3%	40.7*	-2.7%	-0.3%
CCOC(=O)N1CCN(c2c(Nc3ccc4c(c3)OCCO4)c(=O)c2=O)CC1	-1.3%	52.5*	?	63.6*	-7.6%	9.1%
CC(C)COc1ccc(C(=O)CCN2CCCCC2)cc1	-7.3%	3.8	-1.4%	-7.9	?	-1.8%
Cc1ccc(NC(=O)CCNS(=O)(=O)c2cccc3nsnc23)cc1F	1.9%	0.3	1.5%	2.8	0.6%	-0.2%
CC(C)c1cccc(-c2csc(C(C)(O)c3cccc(F)c3)n2)c1 (stereo unspecified)	3.6%	·	·	·	?	·
Cc1cc(C)c(NC(=O)Cn2ccn(-c3cccc(Cl)c3)c(=O)c2=O)c(C)c1	-5.2%	·	·	·	·	·
CCOC(=O)c1ccc(NC(=O)c2cc(C)nc3ccccc23)cc1	-1.4%	-0.2	-1.3%	·	4.0%	2.0%
O=C(NC1CCCCC1)C(c1cc2c(cc1[N+](=O)[O-])OCO2)N1CCCCC1 (stereo unspecified)	·	16.3	-22.0%	54.2*	·	1.3%
COc1ccc(NC(=O)C2c3ccccc3OCC(=O)N2Cc2ccco2)cc1 (stereo unspecified)	-0.4%	·	·	·	0.7%	·
CCN(CC)S(=O)(=O)c1ccc(NC(=O)[C@H](CSCc2ccccc2)N2Cc3ccccc3C2=O)cc1	-1.5%	·	·	·	·	·
CCOC(=O)c1ccccc1N/C=C1\CCCCC1=O	6.5%	-4.8	1.5%	-16.5	-10.4%	4.5%
CCC/C=N/NC(=O)c1cc(-c2ccccc2)nc2ccccc12	2.9%	-6.0	4.9%	-12.0	6.8%	4.3%
CCSc1ncc(/C=N/Nc2ccccc2)n1C	?	29.2*	-4.0%	55.4*	48.8%	2.8%
Cc1c(C(=O)Nc2ccc(Br)cc2F)sc2ncnc(N(C)C3CCCCC3)c12	5.5%	·	·	·	·	·
COc1ccccc1OCC(=O)Nc1cc(S(=O)(=O)N2CCOCC2)ccc1N1CCCCC1	-22.9%	·	·	·	-3.2%	·
COCCCNCCCCOc1ccc(OCc2ccccc2)cc1	-3.7%	30.3*	?	97.4*	-1.7%	-0.9%
CC(=O)N/N=c1\sc2ccccc2n1C	0.5%	1.1	3.1%	29.0	1.4%	-5.2%
Clc1cccc(Cc2c(C3CCCCC3)nc3c4ccccc4ccn23)c1	-3.0%	·	·	·	?	·
CC1(C)OC(c2ccccc2)=C/C(=C/C=Nc2ccccc2)O1	-6.4%	16.5*	-7.7%	34.9*	4.1%	-3.9%
C=CCNC(=S)N/N=C/c1ccc(-c2cccc([N+](=O)[O-])c2)o1	3.9%	15.9*	-9.4%	40.5*	10.6%	6.9%
CCc1ccc(OCC(=O)NCc2ccco2)c(Br)c1	-3.3%	40.2*	3.7%	106.5*	-20.5%	-0.7%
CC1(C(=O)NCc2ccccc2)CSCC(=O)N1Cc1cccc(C(F)(F)F)c1 (stereo unspecified)	·	·	·	·	0.0%	·
COc1cccc(C(=O)NCCCNC(=O)c2cccc(OC)c2)c1	-7.8%	1.8	-0.4%	·	-3.2%	0.6%
O=C(O)c1cc(-c2ccc(/C=N/Nc3ccc(Cl)cc3)o2)ccc1Cl	0.5%	1.8	-8.0%	14.1	3.4%	6.6%
CCc1ccccc1NC(=O)Nc1ccon1	3.1%	2.7	3.2%	-6.4	16.1%	2.5%
O=C(Nc1nccs1)c1cc(-c2ccco2)nc2ccccc12	-1.6%	-1.2	-13.2%	-4.1	-0.7%	0.3%
